Measured values: PubChem BioAssay (NCI)
This is part of a sample that, as a whole, favours compounds with a hit. Of some 83,000 tested, about 20% had one in any assay.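 Activity criterion: percent growth below 10, measured after cells in 96-well plates were exposed to a single compound concentration for 48 hours.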 Values without a mark were called inactive. Calls of active or inactive are those of the source.

Experiments:
Assay in all cases: NCI-60 one-dose screen, 48 h (100 = growth as untreated, 0 = no growth, -100 = all killed)
EKVX NSCLC = conditions: 10 µM unless noted
SN12C renal = conditions: 10 µM unless noted
UO-31 renal = conditions: 10 µM unless noted
TK-10 renal = conditions: 10 µM unless noted
ACHN renal = conditions: 10 µM unless noted
CAKI-1 renal = conditions: 10 µM
A498 renal = conditions: 10 µM unless noted
CCRF-CEM leukemia = conditions: 10 µM unless noted
MOLT-4 leukemia = conditions: 10 µM unless noted
SR leukemia = conditions: 10 µM unless noted
RPMI-8226 leukemia = conditions: 10 µM unless noted
OVCAR-8 ovarian = conditions: 10 µM unless noted
OVCAR-5 ovarian = conditions: 10 µM unless noted
OVCAR-4 ovarian = conditions: 10 µM unless noted
SK-OV-3 ovarian = conditions: 10 µM unless noted
IGROV1 ovarian = conditions: 10 µM unless noted
HS 578T breast = conditions: 10 µM unless noted
NCI/ADR-RES ovarian = conditions: 10 µM unless noted
OVCAR-3 ovarian = conditions: 10 µM unless noted

| SMILES | growth (EKVX NSCLC) | growth (SN12C renal) | growth (UO-31 renal) | growth (TK-10 renal) [%] | growth (ACHN renal) | growth (CAKI-1 renal) | growth (A498 renal) | growth (CCRF-CEM leukemia) | growth (MOLT-4 leukemia) [%] | growth (SR leukemia) | growth (RPMI-8226 leukemia) | growth (OVCAR-8 ovarian) | growth (OVCAR-5 ovarian) | growth (OVCAR-4 ovarian) | growth (SK-OV-3 ovarian) [%] | growth (IGROV1 ovarian) | growth (HS 578T breast) | growth (NCI/ADR-RES ovarian) | growth (OVCAR-3 ovarian) [%] |
| --- | --- | --- | --- | --- | --- | --- | --- | --- | --- | --- | --- | --- | --- | --- | --- | --- | --- | --- | --- |
| CNC(=O)c1cc(Oc2ccc3nc(NC(=O)c4cc(C)cc(C)c4)sc3c2)ccn1 | 82% | 90.3% | 78.8% | 78.5 | 93.4% | 79% | 59.7% | 57.3% | 58.3 | 30.9% | 51.9% | 91.1% | 104% | 77% | 97.4 | 88.7% | 85.8% | 76% |  |
| Cc1ccccc1/C=C/c1nn2c(-c3ccoc3C)nnc2s1 | 100% | 101% | 85.4% | 95.5 | 102% | 89.8% | 89.5% | 108% |  |  | 91.4% | 97.1% | 100% | 99.6% | 118 | 107% | 111% | 93.7% |  |
| CS(=O)c1nccc(-c2c(-c3ccc(F)c(OCc4ccc(F)cc4)c3)nc3sccn23)n1 (stereo unspecified) | 75.2% | 93.6% | 89.3% | 108 | 77.2% | 70.8% | 88.2% | 45.8% |  | -22.2% (active) | 20.2% | 89.1% | 100% | 101% | 115 | 17.7% | 98.4% | 107% |  |
| C=CCn1c(SCC(=O)Nc2cccc(C(=O)/C=C/c3ccccc3Cl)c2)nc2ccccc2c1=O | 94.7% | 91.5% | 73% | 110 | 96.3% | 79.2% | 82.8% | 93.8% |  | 14% | 1.65% (active) | 92% | 95.1% | 87.7% | 119 | 92% | 89.6% | 90.4% |  |
| COc1cc2c3c(n(CCCNC4CCC4)c(=O)c2cc1OC)-c1cc2c(cc1C3=O)OCO2 | -38.4% (active) | -48.9% (active) | -70.9% (active) | 98.8 | -89.7% (active) | -82.2% (active) | 74.4% | -6.07% (active) |  |  | -39.1% (active) | -49.8% (active) | -72.4% (active) | -57.9% (active) | 23.4 | -53.3% (active) | 84.1% | -32.4% (active) |  |
| Cn1cc(-c2nn3c(=O)cc(-c4ccccc4)nc3s2)c2cc(F)ccc21 | 64.3% | 69.6% | 57.1% | 85.6 | 37.7% | 31.6% | 62.5% | 52.8% |  |  | 69.2% | 36.6% | 75.1% | 47.5% | 68.4 | 65.2% | 60.9% | 42.2% |  |
| CCN1CCN(Cc2ccc(C(=O)Nc3nc4ccc(Oc5ccnc(C(=O)NC)c5)cc4s3)cc2C(F)(F)F)CC1 | 52.4% | 77.4% | 33.2% | 91.6 | 57.4% | 47.2% | 74.1% | 60.6% |  |  | 26.4% | 60.8% | 76.7% |  | 83.7 | 70.3% | 51.9% | 67% |  |
| C/C(Cc1ccc(Cl)cc1)=C(/c1ccccc1)c1ccc(OCCN)cc1 | 98.7% | 103% | 89.7% | 100 | 99.4% | 92.5% | 95.8% | 110% |  |  | 101% | 101% | 97.4% | 101% | 117 | 98.3% | 97.1% | 94.8% |  |
| O=c1cc(-c2ccccc2)nc2sc(-c3c[nH]c4ccc(Br)cc34)nn12 | 91.2% | 94.9% | 79.6% | 110 | 96.3% | 91.4% | 85.5% | 123% |  |  | 112% | 106% | 100% | 105% | 110 | 98.9% |  | 101% |  |
| C=CCn1c(SCC(=O)Nc2cccc(C(=O)/C=C/c3cccc([N+](=O)[O-])c3)c2)nc2ccccc2c1=O | 96% | 98.3% | 79% | 98.4 | 96.5% | 81.2% | 81.1% | 94.5% |  |  | 17% | 94.2% | 92.5% | 92% | 116 | 96.8% |  | 95.7% |  |
| COc1ccc(OC)c(NC2=C(Cl)C(=O)C(C)=C(C)C2=O)c1 | 77.4% | 92.8% | 92.4% | 172 | 100% | 94% | 91.6% |  | 36 | 96.5% | 65.9% | 95.6% | 109% | 55.5% |  | 89.6% | 92.8% | 96.8% | 92.3 |
| CN1CCN(c2ccc(C(=O)Nc3cccc(-c4cn(-c5ccc(S(N)(=O)=O)cc5)nn4)c3)cc2C(F)(F)F)CC1 | 89.9% | 92.4% | 86.9% | 117 | 87.6% | 73.8% | 97.6% |  | 13.2 | -1.19% (active) | 10.7% | 86.7% | 84.3% | 84.8% | 102 | 86.9% | 71% | 101% |  |
| O=c1cc(-c2ccccc2)nc2sc(-c3c[nH]c4ccc(F)cc34)nn12 | 52% | 56.6% | 20.3% | 50.9 | 30% | 60.5% | 88.8% | 88.4% |  |  | 71.9% | 62% | 77.2% | -14.1% (active) | 56.6 | 85.4% | -4.32% (active) | 60.6% |  |
| COc1ccc(NC(=O)Cn2cc(CN3C(=O)c4ccc([N+](=O)[O-])cc4C3=O)nn2)cc1 | 105% | 99.7% | 88.1% | 103 | 104% | 87.7% | 88.2% |  | 101 |  | 102% | 94.2% | 115% | 112% | 93.2 | 107% | 106% | 100% |  |
| C=CCn1c(SCC(=O)Nc2cccc(C(=O)/C=C/c3ccc(C)cc3)c2)nc2ccccc2c1=O | 91.5% | 91.5% | 63.9% | 105 | 89.5% | 80% | 85.9% | 98.4% |  |  | 27.1% | 82.1% | 101% | 84.9% | 113 | 95.8% | 101% | 84.5% |  |
| O=S(=O)(Nc1ccc2c(c1)OC(F)(F)O2)c1ccc(-c2cnc(C3CC3)o2)cc1 | 58% | 52.8% | 56.7% | 84.3 | 57.1% | 17.5% | 23.2% |  | 30.3 | 27.8% |  | 56.3% | 73.2% | 59.4% | 65.6 | 42.8% | 40.6% | 24.7% | 20.3 |
| COc1ccc2c(C3=C(c4cn(C)c5ccccc45)C(=O)NC3=O)coc2c1 | 50.7% | 32.3% | 37.8% | 79.4 | 37.4% | 42% | 34.9% | 18.8% |  |  | 11.6% | 41% | 43% |  | 47.6 | 47.2% |  | 25.1% |  |
| COc1ccc([C@@H]2[C@@H](O)C(=O)N2c2cc(OC)c(OC)c(OC)c2)cc1Cl | 52.4% | 25.6% | 31.8% | 89.4 | 27.9% | 30.6% | -16.9% (active) | 19.6% |  |  | 28.4% | -11.7% (active) | 28.9% | 68.7% |  | 27.1% | 8.59% (active) | -21.2% (active) |  |
| COc1cc2oc(-c3cccc(NC(=O)c4cc(NC(=O)[C@H](C)NC(=O)OC(C)(C)C)ccc4C)c3)cc(=O)c2c(OC)c1OC | 85.4% | 69.5% | 36.3% | 89.1 | 61.9% | 53% | 61.9% |  | 51.5 | 25.1% | 45% | 42.6% | 110% | 63.9% | 115 | 60.6% | 38.2% | 87.3% |  |
